# Measured values: ChEMBL document CHEMBL3988442, “University of Dundee, Small-Polar-MMV Screening Library” (2021)
# Screen size: about 69,000 compounds; about 1,000 (1.4%) showed an effect of 50% or more. The sample holds strong results, similar compounds and a random draw of the others, so the mix is not that of the screen.
# Tested on: Leishmania donovani
# Test: Leishmania intramacrophage assay
# Format: functional, organism-based
# Design: scale not given: in the data most compounds retested in dose-response had high values
compound,measurement,setting,value
COc1ncccc1C(=O)N1CCCC1c1c(C)n[nH]c1C (stereo not given),Percent Effect,"30.3 µM, […]",18%
Cc1noc(C2CCCN(C(=O)CCCNc3ncccn3)C2)n1 (stereo not given),Percent Effect,30 µM,-32%
CN(CC(=O)N1CCN(c2ncccn2)CC1)c1ccc(Cl)cn1,Percent Effect,"30 µM, 30.03 µM",26.44%
O=C(O)c1ccc(CC2CCN(Cc3ccc(-c4cc[nH]n4)o3)C2)cc1 (stereo not given),Percent Effect,"30.3 µM, […]",-33.6%
O=C(O)c1ccccc1C1CCN(Cc2ccc(-c3cc[nH]n3)o2)C1 (stereo not given),Percent Effect,"30.3 µM, […]",8.649%
O=C(O)c1ccc(C2CCCN(Cc3ccc(-c4cc[nH]n4)o3)C2)cc1 (stereo not given),Percent Effect,"30.3 µM, […]",54.21%
CNC(=O)CNC(=O)Nc1ccc(Br)c(F)c1,Percent Effect,"30.3 µM, […]",-0.911%
CCOc1ccc2ccccc2c1CNCC1CCS(=O)(=O)C1.Cl (stereo not given),Percent Effect,"30.3 µM, […]",-4.478%
CCOc1ccc2ccccc2c1CNCC1CCNCC1.Cl.Cl,Percent Effect,"30.3 µM, […]",87.01%
COc1ccc2ccccc2c1CNCC1CCS(=O)(=O)C1.Cl (stereo not given),Percent Effect,"30.3 µM, […]",-2.378%
CN(C)C(=O)COC1COC2(CCN(S(C)(=O)=O)CC2)C1 (stereo not given),Percent Effect,"30 µM, 30.03 µM",8.131%
COc1ccc(-c2noc([C@@H](C)NS(=O)(=O)CC(C)C)c2C(=O)O)cc1,Percent Effect,"30.3 µM, […]",14.82%
OCc1ccncc1NCc1cnc(-c2ccccn2)s1,Percent Effect,"30.3 µM, […]",26.01%
Cc1nn(CC(=O)NCCc2ccncc2)c(=O)n1Cc1ccccc1,Percent Effect,"30.3 µM, […]",4.169%
C=C(C)COc1cccc(CNCCc2nc(N)cc(O)n2)c1,Percent Effect,"30.3 µM, […]",10.98%
CCOCc1ccc(NC(=O)N2CCOC3(CCC3)C2)cc1,Percent Effect,"30.3 µM, […]",-4.354%
Cc1ccc(C(=O)O)cc1CNC(=O)CN1CC[C@](C)(O)C(C)(C)C1,Percent Effect,"30.3 µM, […]",62.04%
CC1(C)CN(CC(=O)NCc2ccccc2F)C[C@]1(C)O,Percent Effect,"30.3 µM, […]",15.59%
Cc1ccc(C(=O)O)cc1CNC(=O)CN1CC(C)(C)[C@@](C)(O)C1,Percent Effect,"30.3 µM, […]",14.97%
Cn1ccnc1Sc1ccc(S(N)(=O)=O)cn1,Percent Effect,"30.3 µM, […]",-16.43%
Cl.Cn1ccnc1Sc1ccc(N)cn1,Percent Effect,"30.3 µM, […]",50.34%
CN1CCN(S(=O)(=O)c2ccc(Sc3nccn3C)nc2)CC1,Percent Effect,"30.3 µM, […]",0.3902%
COC(=O)CC1C(=O)NCCN1c1nc2c(s1)c(C)nn2C (stereo not given),Percent Effect,"30.3 µM, […]",6.396%
COc1ccc2c(O)c(NC(=O)NCC3CC3)cnc2c1,Percent Effect,"30 µM, 30.03 µM",-30.24%
CC(C)c1ccc(CN2C(=O)C3(CCNCC3)Nc3ccccc32)cc1,Percent Effect,"30.3 µM, […]",100.4%
N#Cc1cccc(CN2C(=O)C3(CCNCC3)Nc3ccccc32)c1,Percent Effect,"30.3 µM, […]",37.63%
NC(=O)c1ccc(CN2C(=O)C3(CCNCC3)Nc3ccccc32)cc1,Percent Effect,"30.3 µM, […]",29.82%
C=Cc1ccc(CN2CCCC3(CNC(=O)c4ccccc4O3)C2)cc1 (stereo not given),Percent Effect,"30.3 µM, […]",-7.721%
Cl.O=C1CC2(CCNCC2)C(=O)N1Cc1ccc(F)cc1,Percent Effect,"30.3 µM, […]",26.47%
C=Cc1ccc(CN2C(=O)C3(CCNCC3)Nc3ccccc32)cc1,Percent Effect,"30.3 µM, […]",98.05%
O=C(O)C(F)(F)F.O=S(=O)(N[C@@H]1CCO[C@]2(CCN(CC3CCOCC3)C2)C1)C1CC1,Percent Effect,"30.3 µM, […]",12.64%
Cn1cccc1C(=O)NCc1cn2c(n1)CN(Cc1ccccn1)CC2.O=C(O)C(F)(F)F.O=C(O)C(F)(F)F,Percent Effect,"30.3 µM, […]",52.64%
Cn1cc(C(=O)NCc2cn3c(n2)CN(Cc2ccccn2)CC3)cn1.O=C(O)C(F)(F)F.O=C(O)C(F)(F)F,Percent Effect,"30 µM, 30.03 µM",26.85%
Cn1cccc1C(=O)NCc1cn2c(n1)CN(Cc1cccnc1)CC2.O=C(O)C(F)(F)F.O=C(O)C(F)(F)F,Percent Effect,"30.3 µM, […]",5.106%
O=C(c1cccc2[nH]ccc12)N1CCC2(CCOC2)C1 (stereo not given),Percent Effect,"30.3 µM, […]",24.57%
Cc1cnc(N2CCOCC3(CCN(c4ccccn4)C3)C2)nc1.O=C(O)C(F)(F)F.O=C(O)C(F)(F)F (stereo not given),Percent Effect,"30.3 µM, […]",-8.514%
CCc1c(C)sc2nc3n(CCN(C)C)nc(SC)n3c(=O)c12,Percent Effect,"30.3 µM, […]",24.34%
CCc1c(C)sc2nc3n(CCN4CCOCC4)nc(SC)n3c(=O)c12,Percent Effect,"30.3 µM, […]",9.764%
CCc1c(C)sc2nc3n(CCN4CCCCC4)nc(SC)n3c(=O)c12,Percent Effect,"30.3 µM, […]",50.52%
CCn1cc(Br)c(C(=O)NCc2cccnc2)n1,Percent Effect,"30 µM, 30.03 µM",0.8694%
N#Cc1cnc(N2CCC3(CC2)OCCO3)nc1N,Percent Effect,"30.3 µM, […]",39.63%
Cc1ccc(-c2noc(CN3CCC(N4CCNC4=O)CC3)n2)cc1,Percent Effect,30 µM,33.86%
Cc1ccccc1-c1noc(CN2CCC(N3CCNC3=O)CC2)n1,Percent Effect,30 µM,45.33%
O=C1NCCN1C1CCN(Cc2nc(-c3ccccc3)no2)CC1,Percent Effect,30 µM,51.92%
Cc1cccc(-c2noc(CN3CCC(N4CCNC4=O)CC3)n2)c1,Percent Effect,"30 µM, 30.03 µM",37%
O=C1NCCN1C1CCN(Cc2nc(-c3ccsc3)no2)CC1,Percent Effect,30 µM,51.47%
O=C1NCCN1C1CCN(Cc2nc(-c3ccoc3)no2)CC1,Percent Effect,"30 µM, 30.03 µM",14.49%
NC(=O)C1CCCN1C(=O)c1cccc2c1OCO2 (stereo not given),Percent Effect,"30.3 µM, […]",-0.4744%
CCC(NC(=O)C1CC1)c1ccccc1OCC(=O)N1CCCC1 (stereo not given),Percent Effect,30 µM,-1.247%
CNC(=O)C1CN(C)CCN(C(=O)CCn2nnc3ccccc32)C1 (stereo not given),Percent Effect,"30.3 µM, […]",12.96%
